B2AR arrestin – qHTS assay of beta-arrestin-biased ligands of beta2-adrenergic receptor; Beta-2 adrenergic receptor (Homo sapiens), P07550; beta-arrestin recruitment to beta2AR, cell-based reporter; Potency, µM (doses to about 46.1 µM), hits mostly activators; 0.02% of 330,000 active; AID 492947, 2010; note: nearly all actives have a fitted effect of over 65% in size
NPSR antag – qHTS Assay for Antagonists of the Neuropeptide S Receptor: cAMP Signal Transduction; Potency, µM (doses to about 38.3 µM), actives largely listed as inhibitors; CHO-NPSR cells, cAMP TR-FRET, antagonist mode; AID 1461, 2008; Q6W5P4; 1% of 220,000 active; note: nearly all actives have a fitted effect of over 50% in size
Target sequence (Q6W5P4 whole entry, looked up): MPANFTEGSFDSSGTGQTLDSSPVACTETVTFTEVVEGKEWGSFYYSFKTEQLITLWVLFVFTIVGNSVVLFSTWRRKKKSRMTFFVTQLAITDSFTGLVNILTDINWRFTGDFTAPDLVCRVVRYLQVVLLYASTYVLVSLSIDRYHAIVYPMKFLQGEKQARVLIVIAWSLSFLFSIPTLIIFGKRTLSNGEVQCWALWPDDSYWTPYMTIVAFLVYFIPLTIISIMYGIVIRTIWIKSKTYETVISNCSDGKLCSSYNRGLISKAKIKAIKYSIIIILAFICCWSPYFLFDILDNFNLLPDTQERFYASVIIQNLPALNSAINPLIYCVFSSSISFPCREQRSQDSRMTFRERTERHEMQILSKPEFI
Gal4-VP16 FLuc – VP16 counterscreen qHTS for inhibitors of ROR gamma transcriptional activity. Drosophila S2 Gal4-VP16 UAS-luciferase, luminescence, 20 h. 3.5% of 310,000 active. Potency, µM (top dose mostly 53.6 µM), actives largely listed as inhibitors;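 note: Gal4-VP16 expression switched on by copper sulfate through the metallothionein promoter; nearly all actives have a fitted effect of over 50% in size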
RORg inh – qHTS for inhibitors of ROR gamma transcriptional activity; Nuclear receptor ROR-gamma (Mus musculus), P51450; Drosophila S2 Gal4-RORgamma UAS-luciferase reporter, 20 h; Potency, µM (series often up to 53.6 µM), hits mostly inhibitors; AID 2551, 2010; 5.4% of 310,000 active; note: nearly all actives have a fitted effect of over 60% in size
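Luminescence from a UAS-regulated Photinus luciferase reporter in stably transfected Drosophila Schneider cells is measured; decreased signal marks ROR gamma inhibition. Fusion expression is induced by 700 uM copper sulfate for 20 hr.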
Each line names hits and unclear results; the compound was inactive in the other large screens. Shown are actives, neighbours in structure and some others; about 5.7% of the full set was active somewhere. Calls come from the whole dose curve; as a rule, active = well fitted curve in the direction sought with a large enough effect; inconclusive = small, poorly fitted or top-dose-only effect, or another doubt; inactive = no such curve, though single readings can be large; an effect the other way counts as inactive or inconclusive.

Cn1ncc2c(Nc3cccc([N+](=O)[O-])c3)ncnc21	none (no result: NPSR antag)
Cc1cc(SCC(=O)N(C)CC(=O)Nc2ccc(F)cc2)nc2ccccc12	none
C[C@H](NC(=O)c1nc[nH]c1C(=O)NCCCCCNC(=O)OC(C)(C)C)c1ccccc1	none (no result: NPSR antag, Gal4-VP16 FLuc, RORg inh)
N=c1oc2ccc3ccccc3c2cc1C(N)=S	Gal4-VP16 FLuc inconclusive, RORg inh 6.3µM
Cc1cccc(/C=N/n2c(-c3cc(-c4ccccc4)n[nH]3)n[nH]c2=S)c1	Gal4-VP16 FLuc inconclusive, RORg inh 7.94µM
Cc1onc(-c2c(F)cccc2Cl)c1C(=O)NC(=S)NCc1cccnc1	Gal4-VP16 FLuc inconclusive, RORg inh 15.8µM
CC(C)Cn1c(/C=N/Nc2nc3ccccc3[nH]2)nc2ccccc21	NPSR antag inconclusive, Gal4-VP16 FLuc 1.1µM, RORg inh 1.8µM
FC(F)(F)c1nc(=S)c2ccccc2[nH]1	NPSR antag inconclusive
Clc1ccc2c(N/N=C/c3ccccc3Br)ccnc2c1	Gal4-VP16 FLuc 18µM
CC(C)C(=O)Nc1ncc(C(F)(F)F)cc1Cl	none
COc1cc(CCC(=O)OCC(=O)Nc2ccc(C)cc2Cl)cc(OC)c1OC	none (no result: NPSR antag)
Cc1cccc(C(=O)NC(C(=O)Nc2nc(-c3ccccn3)cs2)C(C)C)c1 (centres undefined)	Gal4-VP16 FLuc inconclusive, RORg inh 7.94µM
O=C(COC(=O)Cc1c(F)cccc1Cl)NC(=O)c1ccccc1	none (no result: NPSR antag)
Cc1csc(NC(=O)c2cccn2C)n1	none
CCCn1c(/C=N/Nc2nc3ccccc3[nH]2)nc2ccccc21	NPSR antag inconclusive, Gal4-VP16 FLuc 3.2µM, RORg inh 2µM
CCCCCCn1c(-c2cccs2)n[nH]c1=S	Gal4-VP16 FLuc inconclusive, RORg inh 2µM
CCOc1ccc(-n2c(-c3ccco3)n[nH]c2=S)cc1	Gal4-VP16 FLuc inconclusive, RORg inh 2.8µM
CCC(C)NC(=O)Cn1ccc2cc(S(=O)(=O)N3CCCCCC3)ccc21 (centres undefined)	none (no result: NPSR antag)
O=[N+]([O-])c1ccc(COc2ccc(-c3[nH]ncc3-c3ccccc3)c(O)c2)cc1	Gal4-VP16 FLuc 5.6µM, RORg inh 7.1µM
CC1=NN(c2nc(-c3ccc(Cl)cc3)cs2)C(=O)C1	Gal4-VP16 FLuc inconclusive, RORg inh 10µM
COc1ccc(-n2ncc3c(N(C)C4CCCCC4)ncnc32)cc1	Gal4-VP16 FLuc 8.91µM, RORg inh 0.251µM (no result: NPSR antag)
C=CCc1cccc(/C=N/NC(=O)CN2CCN(Cc3ccccc3)CC2)c1O	Gal4-VP16 FLuc 10µM, RORg inh 1.12µM (no result: B2AR arrestin, NPSR antag)
Cc1ccc(-c2nc3ccccc3s2)cc1NC(=S)NC(=O)/C=C/c1ccco1	Gal4-VP16 FLuc 10µM, RORg inh 4µM
CC(C)(C)OC(=O)C[C@H]1C/C=C\C[C@H](CC(=O)N[C@H](CO)Cc2ccccc2)C(=O)N[C@@H](Cc2ccccc2)COC1=O	none (no result: NPSR antag, Gal4-VP16 FLuc, RORg inh)
Cc1ccc(Oc2c(C(N)=O)cc([N+](=O)[O-])cc2[N+](=O)[O-])cc1	NPSR antag inconclusive, Gal4-VP16 FLuc 2.51µM, RORg inh 2.82µM
CCN(CC)CCCNC(=O)c1cc2c(-c3ccc(Cl)cc3)nn(C)c2s1	NPSR antag inconclusive, Gal4-VP16 FLuc inconclusive, RORg inh inconclusive
NC(C(=O)O)C(O)c1ccc(O)c(O)c1 (centres undefined)	none (no result: B2AR arrestin, NPSR antag)
COC(=O)Nc1ccc(Cl)c(Cl)c1	none (no result: B2AR arrestin, NPSR antag)
CCOC(=O)/C(=N/Nc1ccc(Cl)cc1)Sc1nnnn1-c1ccc(C)cc1	Gal4-VP16 FLuc inconclusive, RORg inh 6.3µM
CCOC(=O)c1c(/C=N/Nc2ccccc2)c2sc(C)cc2n1C	none (no result: NPSR antag, Gal4-VP16 FLuc, RORg inh)
COC(=O)c1ccc(CN2C(=O)C3CCCCC3C2=O)o1 (centres undefined)	Gal4-VP16 FLuc 4.5µM, RORg inh 2.8µM
CSCC[C@H](NC(=O)[C@H](Cc1ccccc1)NC[C@@H](NC[C@@H](N)CS)C(C)C)C(=O)O	none (no result: B2AR arrestin, NPSR antag)
Cc1nn(-c2ccccc2)c2sc(C(=O)NNC(=O)COc3cccc4ccccc34)cc12	Gal4-VP16 FLuc inconclusive, RORg inh 8.9µM
S=c1[nH]cnc2sc(Nc3ccccc3)nc12	Gal4-VP16 FLuc 2.5µM, RORg inh 1µM
S=c1[nH]c2ccccc2n1CCOc1ccccc1	Gal4-VP16 FLuc 2.8µM (no result: NPSR antag)
Cc1nc(N2CCOCC2)c2nc(-c3ccccc3)n(C(C)CN(C)C)c2n1 (centres undefined)	none (no result: B2AR arrestin, NPSR antag)
CN(C)c1nc(-c2ccccc2)c2cc(Cl)ccc2n1	none (no result: NPSR antag)
COc1ccc(Cl)cc1NC(=O)NNC(=O)c1ccccn1	Gal4-VP16 FLuc 7.1µM, RORg inh 4.5µM (no result: NPSR antag)
COc1ccc(O[C@H]2C=C[C@@H](c3ccccc3)O[C@H]2CO/N=C(/C)CCC(=O)OC[C@@H]2O[C@H](C#Cc3ccccc3)C=C[C@@H]2Oc2ccc(C)cc2)cc1	none (no result: B2AR arrestin, NPSR antag)
Oc1ccc(CN2CCc3ccccc3C2)c2cccnc12	NPSR antag 4µM, Gal4-VP16 FLuc inconclusive, RORg inh 1µM (no result: B2AR arrestin)
CCC(C(=O)NNC(=O)c1cnccn1)c1ccccc1 (centres undefined)	Gal4-VP16 FLuc 15.8µM, RORg inh 11.2µM
NC(=O)Cn1ccc(O)c(Cc2ccc(Cl)cc2Cl)c1=O	none (no result: NPSR antag)
Cc1ccc(F)c(NC(=O)/C(C#N)=C(\O)c2ccc(C(C)(C)C)cc2)c1	RORg inh inconclusive
O=C(Nc1nnc(-c2ccc(Br)cc2)o1)C1=COCCO1	none (no result: NPSR antag, Gal4-VP16 FLuc, RORg inh)
COc1cccc(C2C(C(=O)c3cc4ccccc4o3)=C(O)C(=O)N2c2cc(C)on2)c1OC (centres undefined)	NPSR antag 3.2µM
O=[N+]([O-])c1ccc(/C=N/NC(=S)Nc2ccc(Cl)cc2Cl)s1	Gal4-VP16 FLuc inconclusive, RORg inh inconclusive
Cc1cccc(-n2c(-c3ccncc3)n[nH]c2=S)c1C	none
COc1cc(OC)cc(C2=Nn3c(nnc3-c3ccccc3OC)SC2)c1	none (no result: B2AR arrestin, NPSR antag)
CNC(=S)N1CCc2cc(OC)c(OC)cc2C1	none
O=C(Nc1ccccn1)c1ccco1	none
COc1ccc(CCNC(=S)NC(=O)c2cccc([N+](=O)[O-])c2)cc1OC	Gal4-VP16 FLuc 16µM, RORg inh 13µM (no result: NPSR antag)
COc1ccc(-n2c(=O)c(C)nc3cnc(N4CCNCC4)nc32)cc1	none (no result: B2AR arrestin, NPSR antag)
Cc1cccc(/C=N/n2c(-c3ccncc3)n[nH]c2=S)c1	Gal4-VP16 FLuc inconclusive, RORg inh 11.2µM
O=C(NNC(=S)NC1CCCCC1)c1cccs1	RORg inh inconclusive
CCn1c(NC(=O)c2cccs2)nc2ccccc21	NPSR antag inconclusive, Gal4-VP16 FLuc 1.1µM, RORg inh 0.71µM
C=CCN(CC=C)C(=S)NC(=O)c1ccc([N+](=O)[O-])cc1	Gal4-VP16 FLuc 0.13µM, RORg inh 0.13µM
O[C@@H]([C@H](O)[C@@H](O)CBr)[C@@H](O)CBr	none (no result: B2AR arrestin, NPSR antag)
CCOC(=O)c1sc(NC(=S)NC(=O)c2ccccc2)c(C(=O)OCC)c1C	Gal4-VP16 FLuc inconclusive, RORg inh 2.24µM
O=C(/C=C/c1ccco1)NC(=S)Nc1cc(-c2nc3ccccc3s2)ccc1Cl	Gal4-VP16 FLuc 1µM, RORg inh 0.63µM
Cc1nc(NCc2ccccc2)c2nc(-c3ccccc3)n(C(C)CN(C)C)c2n1 (centres undefined)	RORg inh 11µM (no result: B2AR arrestin, NPSR antag)
